# Screens from PubChem BioAssay.
# CtBP-E1A inh: blocks the CtBP interaction with E1A; AlphaScreen GST-E1A/His-CtBP binding, 1536-well; hits give low values; activity change, % (test concentration not listed); actives 0.49% (n = 340,000); AID 651724; in the data active = activity change below about -65%; inconclusive = mostly about -30% to -63%
#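 Protein mix (5X: 125 nM each GST-E1A, His-CtBP) was incubated with pinned compound 2 h at 37 deg C in dark, in 50 mM Tris pH 8.0 buffer with 300 mM NaCl. Glutathione donor and nickel acceptor beads followed; AlphaScreen signal read after 1 h.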
# TDP1 cell CPT: growth inhibition of DT40 Tdp1-/-;hTDP1 cells with camptothecin (screen for TDP1 inhibitors). actives 12% (n = 420,000). Potency, µM (top dose mostly 46.2 µM), for the others: at the top dose activity change, negative = growth inhibition, actives largely listed as inhibitors. chicken DT40 Tdp1-/-;hTDP1 cells + 20 nM CPT, ATP luminescence, 48 h; also: potency is read from the fitted curve at half-maximal effect; nearly all actives have a fitted effect of over 55% in size
#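 Chicken DT40 Tdp1-/- cells stably complemented with human TDP1 were seeded at 400 cells/well in medium containing 20 nM camptothecin, exposed to pin-transferred compounds, and grown at 37 °C for at least 48 hr. Viability was read as ATP luminescence.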
# Six1-Eya2 inh: inhibitors of human Six1/Eya2 interaction; Q15475+O00167; AlphaScreen GST-Six1/His-Eya2 binding, biochemical; hits give low values; activity change, % (no concentration beside the values); actives 0.56% (n = 360,000); in the data active = activity change below about -65%; inconclusive = mostly about -30% to -63%
#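 Six1/Eya2 binding was read as AlphaScreen signal after compounds were pinned into GST-Six1 plus His-tagged Eya2 (5X stock 250/500 nM) in pH 8.0 Tris/NaCl/TCEP buffer, beads added, then incubated 1 h, 37 C, dark.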
# IL1B secr inh: inhibitors of inflammasome signaling (IL-1 beta secretion) | THP-1 LPS/ATP IL-1B secretion, AlphaLISA, 16 h; hits give low values | activity change, % at 57.5 µM | actives 4.7% (n = 360,000); in the data active = activity change below about -50%; inconclusive = mostly about -30% to -49%
#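 THP-1 cells pretreated 1 hr with compounds (up to 57.5 uM final), then stimulated with LPS (250 ng/mL final) plus ATP (1.25 mM final); secreted IL-1B measured by AlphaLISA after 16 hr, decreased signal indicating inhibition.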
# DT40 TDP1 no CPT: qHTS for Inhibitors of human tyrosyl-DNA phosphodiesterase 1 (TDP1): qHTS in cells in absence of CPT | DT40 Tdp1-/- hTDP1 cells, no CPT, ATP luminescence, 48 h | Potency, µM (highest dose often 46.2 µM), inactives show top-dose activity change, negative = growth inhibition, actives largely listed as inhibitors | actives 15% (n = 420,000) | AID 686978, 2013; also: potency is read from the fitted curve at half-maximal effect; nearly all actives have a fitted effect of over 55% in size
#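 DT40 Tdp1-/-;hTDP1 cells, no CPT (DMSO vehicle only), 400 cells/well; compounds pin-transferred; ≥48 hr, 37 °C; CellTiter-Glo 30 min RT dark, luminescence read.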
# TDP1 inh: blocks human tyrosyl-DNA phosphodiesterase 1 | Potency, µM (doses to about 130 µM), without a hit: at the top dose activity change, negative = inhibition, actives largely listed as inhibitors | actives 0.28% (n = 350,000) | Q9NUW8 | recombinant TDP1, AlphaScreen DNA substrate cleavage; also: potency is read from the fitted curve at half-maximal effect; nearly all actives have a fitted effect of over 40% in size
# Target sequence (Q9NUW8 whole entry, looked up): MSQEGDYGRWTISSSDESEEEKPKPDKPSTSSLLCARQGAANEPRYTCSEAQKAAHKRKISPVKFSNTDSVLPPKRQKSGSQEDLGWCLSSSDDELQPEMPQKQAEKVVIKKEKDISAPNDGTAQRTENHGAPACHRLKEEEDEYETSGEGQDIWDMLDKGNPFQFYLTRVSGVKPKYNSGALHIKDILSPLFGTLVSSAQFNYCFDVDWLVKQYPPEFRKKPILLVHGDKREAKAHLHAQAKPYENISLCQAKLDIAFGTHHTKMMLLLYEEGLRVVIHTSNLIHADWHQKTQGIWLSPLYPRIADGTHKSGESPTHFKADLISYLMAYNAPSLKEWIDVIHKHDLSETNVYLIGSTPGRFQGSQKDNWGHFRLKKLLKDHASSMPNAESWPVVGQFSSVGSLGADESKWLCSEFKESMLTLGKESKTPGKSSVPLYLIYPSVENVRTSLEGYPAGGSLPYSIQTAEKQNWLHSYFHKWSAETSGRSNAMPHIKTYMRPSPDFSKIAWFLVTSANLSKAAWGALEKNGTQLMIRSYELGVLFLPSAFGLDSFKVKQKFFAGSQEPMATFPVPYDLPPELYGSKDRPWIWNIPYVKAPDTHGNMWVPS
#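 Tdp1 1 nM final; 15 min RT w/ cpd; substrate 15 nM, 5 min; beads 10 ug/ml, 10 min; AlphaScreen read. Neg ctrl: no enzyme.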
# * hit, by the source's call; u = inconclusive; x = not tested or not shown; ! = not confirmed by another sample; [ ] = another dose, or the depositor's remark. Rows were chosen to be rich in hits. Some 18% of all compounds tested hit in one or more screens of this group. Unless noted, calls follow the shape of the dose curve; as a rule, active = well fitted curve in the direction sought with a large enough effect; inconclusive = small, poorly fitted or top-dose-only effect, or another doubt; inactive = no such curve, though single readings can be large; an effect the other way counts as inactive or inconclusive. % is scaled to controls: 0 for no effect and ±100 for the full control effect.
SMILES,CtBP-E1A inh,TDP1 cell CPT,Six1-Eya2 inh,IL1B secr inh,DT40 TDP1 no CPT,TDP1 inh
COc1ccc(CNC(=O)CCC2N=C3c4ccccc4N=C(SCc4ccccc4F)N3C2=O)cc1 (centres undefined),x,u,x,x,u,-1%
O=C(NNC(=S)NC1CCCCC1)c1ccc2c(c1)OCO2,0,u,0,21,18µM*,3%
CCOc1ccccc1C(=O)NCCN1CCC(n2c(=O)[nH]c3ccccc32)CC1,-17,23µM*,6,-25,29µM*,x
BrC(=C\c1ccccc1)/C=N/N1CCN(c2ccccc2)CC1,-26,1.2µM*,-13,-81*,7.3µM*,-1%
COc1ccc(C(=O)Nc2ccc(-c3cn4ccsc4n3)cc2)cc1S(=O)(=O)N1CCOCC1,-73*,u,-77*,44,-29%,2%
Cc1noc(C)c1COc1ccc(C(=O)N2CC(C)CC(C)C2)cc1 (centres undefined),-2,u,1,-18,u,1%
c1ccc(C(c2cccs2)c2c[nH]c3ccccc23)cc1 (centres undefined),x,x,x,x,x,10%
C/C(=N/NC(=O)c1ccc(C)nc1)c1ccc2c(c1)CCCC2,-6,15µM*,9,65,23µM*,1%
N#Cc1ccccc1CN1C(=O)c2ccccc2S1(=O)=O,x,13%,3,-3,-5%,1%
CCOC(=O)c1cc(S(=O)(=O)Nc2c(C)cc(C)cc2C)[nH]n1,x,-12%,x,x,-27%,5%
NC1=NC[C@H](CC2CCCCC2)N1CCc1cc(C(F)(F)F)cc(C(F)(F)F)c1,x,5.8µM*,5,-27,7.3µM*,0%
COC(=O)[C@@]12CCCCN1[C@H](c1ccc(SC3CCCCC3)cc1)[C@H]1C(=O)N(C)C(=O)[C@H]12,4,u,-5,0,16µM*,0%
Cc1ccn2c(NC3CCCCC3)c(-c3cccc(SC4CCCCC4)c3)nc2c1,5,16µM*,-1,-75*!,8.2µM*,0%
S=C(NCCc1ccccc1)Nc1ccc(Br)cn1,-5,u,-2,65,15µM*,5%
COc1ccc(CNC(=O)c2cc(C(C)=O)c[nH]2)cc1,-23,41%,-4,53,4%,x
CCCCN(CCCC)S(=O)(=O)c1ccc2oc(C(=O)N3CCOCC3)c(C)c2c1,2,u,-1,-7,u,-2%
O=C(c1ccc(-c2ccccc2)cc1)N1CCC2CC1c1cc(-c3ccc4c(c3)OCO4)ccc12 (centres undefined),-18,u,-10,-26,u,x
CCc1nc2ccc(C(=O)O)cc2nc1CC,1,-24%,-4,0,-16%,-2%
O=C(Nc1ccccc1C(=O)N/N=C/c1ccc(O)cc1)c1ccccc1,4,-24%,1,26,-27%,5%
Clc1ccc(CN2C3=NCCCN3c3ccccc32)c(Cl)c1,2,u,0,-73*,u,x
CNC(CC(=O)c1ccc([N+](=O)[O-])cc1)C(Cl)(Cl)Cl (centres undefined),9,2.3µM*,-14,-67*,2.6µM*,4%
CCCSc1ncc(Cl)c(C(=O)N(Cc2cccc(Cl)c2)C2CCS(=O)(=O)C2)n1 (centres undefined),x,23µM*,x,x,16µM*,5%
CN(C)c1ccc(-c2csc(C(C)(O)c3cccc(F)c3)n2)cc1 (centres undefined),u,13µM*,u,-17,21µM*,x
COCCN(C(=O)c1ccc(-c2ccc(Cl)cc2)o1)c1c(N)n(CC(C)C)c(=O)[nH]c1=O,0,-8%,0,8,9%,2%
CC(=O)c1cccc(CN2CCC(n3nccc3NC(=O)CCOc3ccccc3)CC2)c1,2,-14%,3,14,-18%,5%
SMILES,CtBP-E1A inh,TDP1 cell CPT,Six1-Eya2 inh,IL1B secr inh,DT40 TDP1 no CPT,TDP1 inh
COc1cc2cc(CNc3ccc(C)cc3)c(=O)n(CC(=O)Nc3ccc(F)cc3F)c2cc1OC,x,u,x,x,16µM*,3%
O=C(c1cc2nc(-c3cccs3)cc(C(F)(F)F)n2n1)N1CCCc2ccccc21,-14,18µM*,2,10,u,-1%
N#C/C(=C\c1cc2c(cc1Br)OCO2)C(=O)NCC1CCCO1 (centres undefined),-7,u,11,-77*,u,4%
O=[N+]([O-])/C=C/c1cn(Cc2ccccc2)c2ccccc12,5,18µM*,-3,-70*,12µM*,6%
C=CCNCc1ccc(C(=O)NCCCCCCC)cc1[N+](=O)[O-],x,u,8,-2,18µM*,0%
CSCCC(NS(=O)(=O)c1cccc(C(F)(F)F)c1)C(=O)N(C)CCOc1ccc(Cl)cc1 (centres undefined),4,u,-4,-57*,u,x
COc1cc(NC(=O)C2=C(N3CCOCC3)/C(=C\c3ccc(Cl)cc3Cl)CC2)cc(OC)c1OC,-10,13µM*,-2,-9,16µM*,1%
CCCCn1c2nc3ccccc3nc2c2c(=O)n(CC(C)C)cnc21,-17,1%,5,-9,21%,x
O=C(Cc1cccs1)N(c1ccc(F)cc1)C1(C(=O)NC2CCCCC2)CCCC1,x,u,-1,0,23µM*,8%
Cc1cc(SCC(=O)c2cccs2)n2nc(C)c(-c3ccc(Cl)cc3)c2n1,11,16µM*,10,-7,u,3%
S=C(Nc1cccc(Cl)c1Cl)NC1CCN(Cc2ccccc2)CC1,-8,21µM*,-15,-81*,u,4%
Cc1oc(C(C)(C)C)cc1-c1cc(NC(=O)c2ccc([N+](=O)[O-])cc2)n[nH]1,0,u,11,-63*,u,3%
Cc1ccc(C(=O)CC(=O)c2ccc(C)cc2O)cc1,-7,u,-22,-12,18µM*,x
CC(=O)c1cccc(-c2ccnc3c2CC(C(=O)NCc2ccc(N4CCN(C)CC4)cc2)O3)c1 (centres undefined),-9,-40%,-10,-12,u,x
c1ccc(CN2C3=NCCCN3c3ccccc32)cc1,7,-16%,7,-4,-32%,2%[56.1 µM]
Cc1ccc(C)c(NC(=O)COC(=O)CCNC(=O)c2ccco2)c1,7,-4%,2,-18,7%,1%
COc1ccc(NC(=O)CCC(=O)N(Cc2ccc(OC)c(OC)c2)c2nccs2)c(OC)c1,0,-18%,-6,1,-19%,4%
